The list is not random: actives were taken first. Their share in the collection is about 12%.
HP1b binding inh: HP1-beta chromodomain-methylated histone interaction inhibition; P83916; AlphaScreen HP1-beta / biotin-H3K9me3 peptide binding; 390,000 tested, 0.56% active; Potency, µM (doses to about 114 µM), most hits filed as inhibitors; further: nearly all actives have a fitted effect of over 70% in size
Target sequence (P83916 whole entry, looked up): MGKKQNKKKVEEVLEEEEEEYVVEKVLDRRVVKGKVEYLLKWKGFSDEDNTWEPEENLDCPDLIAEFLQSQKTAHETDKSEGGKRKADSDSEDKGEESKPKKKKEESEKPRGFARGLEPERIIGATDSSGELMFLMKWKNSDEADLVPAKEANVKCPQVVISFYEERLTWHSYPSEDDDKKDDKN
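Compound inhibition of the preformed complex between 50 nM HP1-beta and 50 nM biotinylated H3K9me3 peptide was read by AlphaScreen. Buffer was PBS pH 7.4 with 0.01% Tween-20. Incubations ran 30 min at room temperature, with 10 ug/mL donor/acceptor beads.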
G9a block: blocks human histone lysine methyltransferase G9a; G9a H3K9 monomethylation, AlphaScreen, 2 h; 350,000 tested, 8.8% active; AID 504332; Potency, µM (top dose mostly 102 µM), usual class: inhibitors; further: nearly all actives have a fitted effect of over 75% in size
Target sequence (Q96KQ7 913-1193 limits assumed): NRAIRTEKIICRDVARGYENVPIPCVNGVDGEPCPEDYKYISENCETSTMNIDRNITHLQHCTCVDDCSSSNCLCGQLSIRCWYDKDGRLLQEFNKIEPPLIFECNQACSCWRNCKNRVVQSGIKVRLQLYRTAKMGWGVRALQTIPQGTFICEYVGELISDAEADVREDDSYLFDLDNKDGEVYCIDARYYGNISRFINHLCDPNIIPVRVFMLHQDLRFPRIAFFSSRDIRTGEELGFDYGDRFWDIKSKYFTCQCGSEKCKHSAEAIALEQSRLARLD
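Readings reflect AlphaScreen signal from monomethyl-H3K9 antibody detection. HMT at 20 nM; substrate b-H3K9 500 nM; cofactor SAM 20 uM; 2 h RT reaction; compounds tested as titrations in qHTS with 15 min preincubation.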
JMJD2A Tudor inh: inhibitors of human JMJD2A Tudor domain. O75164. AlphaScreen JMJD2A-Tudor / H3K4me3 peptide binding. Potency, µM (doses to about 114 µM), usual class: inhibitors. 390,000 tested, 4.4% active; further: nearly all actives have a fitted effect of over 50% in size
Sfp inh: Sfp phosphopantetheinyl transferase inhibition; Q9F4F7; Biochemical Sfp PPTase activity, qHTS; 310,000 tested, 3.5% active; Potency, µM, most hits filed as inhibitors;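 further: the enzyme is Sfp with the accession as filed and its product quenches rhodamine fluorescence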
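After 15 min at room temperature with compound, 15 nM Sfp received 5 uM rhodamine-CoA plus 12.5 uM BHQ-2-ybbR (50 mM Hepes pH 7.6, 10 mM MgCl2). Rate came from the fluorescence difference over 30 min, ex 525/em 598 nm.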
TDP1 block: blocks human tyrosyl-DNA phosphodiesterase 1 | recombinant TDP1, AlphaScreen DNA substrate cleavage | Potency, µM (titrated, usually from 130 µM), usual class: inhibitors | 350,000 tested, 0.28% active | AID 485290; further: nearly all actives have a fitted effect of over 40% in size
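Steps: enzyme plus compound, 15 min RT; add biotin/phosphotyrosine-FITC oligonucleotide (15 nM final), react 5 min; add donor/acceptor beads (10 ug/ml final), 10 min; read AlphaScreen. Tdp1 at 1 nM final.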
BAZ2B inh: blocks human BAZ2B; AID 504333; Potency, µM (titrated, usually from 114 µM), hits mostly inhibitors; 360,000 tested, 4.4% active; Q9UIF8; AlphaScreen BAZ2B-H3K14Ac peptide displacement; further: nearly all actives have a fitted effect of over 60% in size
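BAZ2B 50 nM plus b-H3(5-23)K14Ac 50 nM, PBS pH 7.4/0.01% Tween-20, 30 min RT; compound added (max 110 uM), 30 min RT; streptavidin donor/Ni-chelate acceptor beads 10 ug/mL final, 20 min dark; AlphaScreen read.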
Large screens that a line does not name were inactive; ! = not confirmed by another sample. The call rests on the fitted dose curve; in most records, active means well fitted curve in the direction sought with a large enough effect; inconclusive means small, poorly fitted or top-dose-only effect, or another doubt; inactive means no such curve, though single readings can be large; an effect the other way counts as inactive or inconclusive.

CCCCC1NC(C(=O)O)CS1 (centres undefined)	HP1b binding inh inconclusive, G9a block 5.01µM, JMJD2A Tudor inh 31.6µM, Sfp inh inconclusive, BAZ2B inh 50.1µM
Cc1ccc(C2C3=C(CC(C)(C)CC3=O)Nc3[nH]c(=S)[nH]c(=O)c32)cc1 (centres undefined)	G9a block inconclusive, JMJD2A Tudor inh 89µM, Sfp inh 14µM, BAZ2B inh inconclusive
O=S(=O)(c1cccc(C(F)(F)F)c1)N1CCN(c2ccccc2)CC1	none
OC(CON=C1c2ccccc2-c2ccccc21)CN1CCNCC1 (centres undefined)	HP1b binding inh inconclusive, G9a block 50µM, JMJD2A Tudor inh 3.5µM, BAZ2B inh 20µM
COc1ccc(Cl)cc1NC(=O)C1CC(=O)N(C2CCCCC2)C1 (centres undefined)	G9a block inconclusive
CSCCC(NS(=O)(=O)c1ccc2c(c1)oc(=O)n2C)C(=O)Nc1ccc(F)c(Cl)c1 (centres undefined)	none (no result: Sfp inh)
Fc1ccc(N2CCN(Cc3c[nH]c4ccccc34)CC2)cc1	BAZ2B inh inconclusive (no result: HP1b binding inh, JMJD2A Tudor inh, TDP1 block)
O=C(COC(=O)COc1ccc2ccccc2c1)NC1CCCc2ccccc21 (centres undefined)	none
CCC(=O)N1CCc2cc(S(=O)(=O)Nc3ccccc3C)ccc21	none (no result: TDP1 block)
COc1ccc(/C=N/Nc2cc(C)nc3c(C)cccc23)cc1	JMJD2A Tudor inh inconclusive, Sfp inh inconclusive, BAZ2B inh inconclusive
O=C(CCC(=O)Nc1ccccc1)NNS(=O)(=O)c1ccc(Cl)cc1	G9a block 6.3µM, JMJD2A Tudor inh inconclusive, Sfp inh 56µM
COc1ccc(CCn2c(N3CCN(C)CC3)nc3c2c(=O)[nH]c(=O)n3C)cc1	none
Cc1noc(C)c1CSc1ccc2ccccc2n1	Sfp inh 79.4µM
CCCN1C(=O)/C(=C\C=C2\N(CC)c3ccccc3C2(C)C)SC1=S	HP1b binding inh inconclusive, JMJD2A Tudor inh 8.9µM, BAZ2B inh 3.5µM (no result: G9a block)
CCCCN(CCCN)c1ccc(Br)cn1	none (no result: G9a block, Sfp inh, TDP1 block, BAZ2B inh)
N#C/C(=C(/O)c1ccc([N+](=O)[O-])cc1)c1nnc2n1CCCCC2	G9a block 50µM, JMJD2A Tudor inh 28µM, BAZ2B inh inconclusive
Cc1ccc(S(=O)(=O)Oc2ccccc2)cc1	none (no result: G9a block, Sfp inh, TDP1 block, BAZ2B inh)
CC(C)N(C(C)C)S(=O)(=O)c1ccc(NN)nc1	Sfp inh 79µM
Cc1cc(-c2n[nH]c(=S)n2/N=C/c2ccc(C)s2)n[nH]1	G9a block 1.8µM, JMJD2A Tudor inh 7.9µM, BAZ2B inh inconclusive
CCCCc1nc(N2CCN(C(=O)c3ccco3)CC2)c(C#N)c2c1CCCC2	Sfp inh 45µM, BAZ2B inh inconclusive
Cc1ccc(N2CC(NC(=O)C(=O)c3c[nH]c4ccccc34)CC2=O)cc1C (centres undefined)	none (no result: Sfp inh)
COC1(OC)N=C(N)C2(C#N)C(c3ccc4c(c3)OCO4)C12C#N (centres undefined)	G9a block 50µM, BAZ2B inh inconclusive
O=C(c1coc(=O)c(Br)c1)N1CCOCC1	HP1b binding inh inconclusive, G9a block inconclusive, JMJD2A Tudor inh inconclusive, TDP1 block 22µM, BAZ2B inh 50µM
Cc1cc(O)c2c(c1)C(=O)[C@@]13Oc4c5c(c(O)c6c(O)cc(C)cc46)C(=O)C[C@H](O)[C@H]5[C@@H]1[C@@H](O)CC(=O)C3=C2O	JMJD2A Tudor inh 16µM (no result: G9a block, Sfp inh, TDP1 block, BAZ2B inh)
CCSc1n[nH]c2nc3c(c(=O)n12)C1(CCCC1)Cc1ccccc1-3	none
COc1cc(/C=N/NC(=O)c2c(C)nc3ccc(Cl)cn23)cc(OC)c1OC	JMJD2A Tudor inh 22µM, BAZ2B inh inconclusive (no result: G9a block, TDP1 block)
COC(=O)Cn1c(C2CC(=O)N(c3c(C)cccc3C)C2)nc2ccccc21 (centres undefined)	G9a block 14µM (no result: Sfp inh)
Clc1cc(Br)ccc1OCCOCCN1CCCC1	HP1b binding inh inconclusive, G9a block 40µM, JMJD2A Tudor inh 32µM, BAZ2B inh inconclusive
COc1ccc(COC(=O)C2=C(C)NC(=O)NC2c2ccc(F)cc2)cc1 (centres undefined)	none (no result: TDP1 block)
COc1cccc(C(=O)Nc2ccc(C(=O)OCc3cc(=O)n4cc(C)sc4n3)cc2)c1	none (no result: Sfp inh)
CCN1C(=O)N[C@@H](c2cccc(F)c2)C(C(C)=O)=C1C	none (no result: G9a block, BAZ2B inh)
CC(C)c1ccc(C2Sc3ccccc3NC3=C2C(=O)c2ccccc23)cc1 (centres undefined)	HP1b binding inh inconclusive, G9a block inconclusive, JMJD2A Tudor inh 11.2µM, BAZ2B inh 8.91µM (no result: Sfp inh, TDP1 block)
O=C(Nc1ccc(S(=O)(=O)NCc2ccco2)cc1)C1CCCCC1	G9a block 45µM
COc1cccc(C(=O)CC(C#N)c2ccc(F)cc2)c1 (centres undefined)	none (no result: TDP1 block)
O=C1NC(c2ccccn2)Nc2sc3c(c21)CCC3 (centres undefined)	G9a block 22µM, JMJD2A Tudor inh inconclusive, Sfp inh 32µM, BAZ2B inh inconclusive
CCC1CCc2sc(C(=O)N(C)CC(=O)Nc3ccc(N4CCOCC4)cc3)cc2C1 (centres undefined)	G9a block 45µM (no result: Sfp inh, TDP1 block)
CC(C)CN1CCNC(=O)C1CC(=O)NCCCN1CCCc2ccccc21 (centres undefined)	BAZ2B inh 79.4µM
COC(=O)CC1C(=O)NCCN1C(=O)c1ccccc1 (centres undefined)	none
Cc1ccccc1S(=O)(=O)Nc1nc2ccccc2nc1N1CCOCC1	BAZ2B inh 56µM
CC(C)(CNC(=S)NCCc1ccccc1)CNC(=S)NCCc1ccccc1	G9a block 10µM, JMJD2A Tudor inh inconclusive, BAZ2B inh inconclusive
CC(/C=C/c1ccccc1)=N\Nc1nc2c(c(=O)[nH]c(=O)n2C)n1CCO	G9a block inconclusive, Sfp inh 40µM
CC1=NN(c2ccccc2C(=O)O)C(=O)C1N=Nc1ccccc1 (centres undefined)	HP1b binding inh inconclusive, G9a block 45µM, JMJD2A Tudor inh inconclusive, BAZ2B inh inconclusive (no result: TDP1 block)
C=CCn1c(SC(C)C(=O)NC2CC2)nnc1-c1ccoc1C (centres undefined)	none (no result: Sfp inh, TDP1 block)
OC(CN1CCCCC1)Cn1c2ccccc2c2cc(Br)ccc21 (centres undefined)	none (no result: TDP1 block)
Cn1c(=O)c(C(=O)NCC2CCCO2)c(O)c2ccccc21 (centres undefined)	JMJD2A Tudor inh 28µM
CCOC(=O)C1=C(COC(=O)c2ccccc2[N+](=O)[O-])NC(=O)NC1C (centres undefined)	none (no result: Sfp inh)
O=C(CN1CCN(Cc2ccccc2Cl)C1=O)N1CCCCCC1	none
Cc1c(N(C)S(=O)(=O)c2cccc(C(=O)NC(C)C)c2)c(=O)n(-c2ccccc2)n1C	G9a block 32µM, Sfp inh 79µM
Cc1cc(N2C(=O)C(O)=C(C(=O)c3ccc(C)o3)C2c2ccc([N+](=O)[O-])cc2)no1 (centres undefined)	G9a block 44.7µM
COc1ccc(-c2nn(-c3ccccc3)cc2C(N)=O)cc1OC	none (no result: G9a block, TDP1 block)
CCCOc1ccc(C(=O)NC(=S)NCc2cccnc2)cc1	G9a block 45µM, BAZ2B inh inconclusive
Nc1cnccc1Oc1cccc(C(F)(F)F)c1	none (no result: G9a block, Sfp inh, TDP1 block, BAZ2B inh)
CC(=O)Nc1sc2c(c1C(c1cccc(Cl)c1)N1CCN(CCO)CC1)CCCC2 (centres undefined)	G9a block 50µM, JMJD2A Tudor inh inconclusive, BAZ2B inh inconclusive
CCOc1ccc(N(CC(=O)O)S(=O)(=O)c2cccnc2)cc1	G9a block 79µM
COc1ccc2c(c1)O[C@@H](c1cccc(C(F)(F)F)c1)[C@H](OC(=O)NCc1ccco1)C2=O	none (no result: HP1b binding inh, G9a block, JMJD2A Tudor inh, BAZ2B inh)
